Bioassay records as filed in PubChem BioAssay.
This is a sample that favours compounds with a hit; in the whole collection about 4.1% have one here.
hgDAF-12 ag: agonists of H. glycines DAF-12 nuclear receptor; HEK293 GAL4-hgDAF12 UAS-luciferase reporter, agonist luminescence; normalized to butyrate control; activation, % at 6.8 µM; 1.8% of 370,000 active;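 active = activation above a cutoff set at the mean of all screened compounds plus 3 SD, cut at about 10% in these data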;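 also: 0% = DMSO wells and 100% = sodium butyrate wells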
DAX1 inh-1: inhibits human nuclear receptor DAX1 | 0.99% of 340,000 active | P51843 | HEK293 Gal4-DAX1 luciferase reporter, luminescence | inhibition, % at 6.75 µM;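 active = inhibition above the mean over all tested compounds plus 3 SD, cut at about 4.2% in these data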;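 also: 0% = DAX1-transfected cells with DMSO and 100% = empty-vector control cells with DMSO; inhibition shows as a rise in luminescence from relieved DAX1 repression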
ssDAF-12 act: S. stercoralis DAF-12 activation, primary screen. HEK293 ssDAF-12/GRIP1 lit1-tk-luc reporter, luminescence; % of 3 µM dafachronic acid response. activation, % at 6.8 µM. 1% of 370,000 active;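 active = activation above the mean over all tested compounds plus 3 SD, cut at about 0.9% in these data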;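 also: 0% = DMSO-only wells and 100% = 3 µM delta7-dafachronic acid wells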
hcDAF-12 act: activates DAF-12 receptor from parasite H. contortus | activation, % at 6.8 µM | AID 652067 | 1.4% of 370,000 active | HEK293 hcDAF-12 lit1-tk-luc reporter, luminescence; 0% DMSO, 100% Δ7-dafachronic acid;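 active = activation above the mean of all tested compounds plus 3 SD, cut at about 5.5% in these data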;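 also: 100% = response to 3 µM Δ7-dafachronic acid high control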
DAX1 inh-2: blocks DAX1 repression of SF-1 activated StAR promoter; HEK293T StAR-luciferase reporter, SF-1/DAX-1 repression relief; inhibition, % at 6.8 µM; 1.1% of 370,000 active; AID 652010;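 active = inhibition above the mean over all tested compounds plus 3 SD, cut at about 3.6% in these data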;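 also: 0% = DAX-1 cells with DMSO and 100% = cells lacking DAX-1 with DMSO; higher inhibition means more luminescence from relief of DAX-1 repression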
LXRb hcDAF ctr: activates human LXR-beta, counter-screen for hcDAF-12 agonists. 3,400 tested, under 10 active. shares compounds with hcDAF-12 act. HEK293 Gal4-LXR tk-luc reporter, luminescence, 24 h; normalized: DMSO 0%, positive control 100%. activation, % at 6.8 µM;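 active = mean percent activation of the reporter above a cutoff set as the average over tested compounds plus their standard deviation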
Target sequence (P55055 whole entry, looked up, the tested form may be a part): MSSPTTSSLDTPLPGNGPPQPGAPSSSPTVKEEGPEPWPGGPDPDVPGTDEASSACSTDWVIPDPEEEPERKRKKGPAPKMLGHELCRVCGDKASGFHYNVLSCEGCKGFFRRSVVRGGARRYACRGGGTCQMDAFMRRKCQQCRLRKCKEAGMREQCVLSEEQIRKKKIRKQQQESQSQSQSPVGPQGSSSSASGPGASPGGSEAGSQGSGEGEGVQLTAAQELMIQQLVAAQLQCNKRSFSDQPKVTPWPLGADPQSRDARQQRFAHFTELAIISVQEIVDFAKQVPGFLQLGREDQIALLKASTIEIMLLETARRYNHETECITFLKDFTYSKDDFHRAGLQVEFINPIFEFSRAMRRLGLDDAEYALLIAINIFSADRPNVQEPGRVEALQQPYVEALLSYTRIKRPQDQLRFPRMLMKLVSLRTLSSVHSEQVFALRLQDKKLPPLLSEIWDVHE
hcDAF12 conf: hcDAF-12 agonism, confirmation assay. shares compounds with hcDAF-12 act. HEK293 hcDAF-12 lit1-tk-luc reporter, luminescence; % of Δ7-dafachronic acid response. activation, % at 6.8 µM. 61% of 3,400 active;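 active = mean activation across triplicate tests above the threshold derived from the earlier primary screen, cut at about 5.5% in these data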;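 also: 0% = DMSO only wells and 100% = 3 µM Δ7-dafachronic acid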
Numbers without * were called inactive; . = not tested or not shown.

SMILES	hgDAF-12 ag	DAX1 inh-1	ssDAF-12 act	hcDAF-12 act	DAX1 inh-2	LXRb hcDAF ctr	hcDAF12 conf
CCOC(=O)c1[nH]c2ccccc2c1NC(=O)COC	2	1	0	3	0	.	.
CCCCCCCCN1CCS(=O)(=O)N(Cc2ccc(F)cc2)C(C(=O)OC)C1 (centres undefined)	1	.	-2	-2	-1	.	.
COc1cccc(/C=N/Nc2nnc3c(n2)[nH]c2ccccc23)c1OC	1	1	-1	7.1*	0	0	4
COc1cc2c(cc1OC)C(c1ccccc1)=NCC2	0	-2	-1	7.8*	-1	0	0
COc1cccc(CNC(=O)CCNS(=O)(=O)c2cccc3nonc23)c1	-1	1	-1	-2	0	.	.
Fc1cccc(Cc2c(C3CCCCC3)nc3c4ccccc4ccn23)c1	10	.	1	8.6*	3	0	5
Cc1ccc(-c2ccc(/C=N/NC(N)=S)o2)cc1	7	3	1.7*	10*	0	0	7.5*
O=C(Nc1ccc2ccccc2c1)C(c1ccccc1F)n1c(=O)c(-c2cc3ccccc3[nH]2)nc2ccccc21 (centres undefined)	6	.	1	5	0	.	.
Cc1ccnc(NC(=S)NC(=O)c2cccs2)c1	19*	4	2.1*	14*	4.3*	2	11*
Cc1cc(N)n(-c2nc3ccccc3s2)n1	11*	5.2*	1.9*	7.8*	3.6*	1	9.6*
Cc1ccc(C)c(NC(=O)CNS(=O)(=O)c2ccc3[nH]c(=O)oc3c2)c1	1	.	-1	0	0	.	.
COc1ccc2nc(NC(=O)c3cccs3)sc2c1	12*	.	0	6.7*	1	2	7.2*
CCOc1ccc(-n2c(SCC(=O)Nc3ccccc3-c3ccccc3)nnc2-c2ccccc2)cc1	2	.	-2	-5	-2	.	.
O=C(Nc1ccc2ccccc2c1)c1cc(F)c(F)cc1Cl	10	4	0	0	3	.	.
CC(=O)Oc1ccc(Cl)cc1/C=C/c1ccc2ccccc2n1	11*	1	1	8.4*	2	1	6.2*
O=C(NC1CCCC1)c1ccc2c(c1)S(=O)(=O)c1ccccc1C2=O	-3	-1	-2	-2	-1	.	.
O=P(CCCCCCCCCP(=O)(c1ccccc1)c1ccccc1)(c1ccccc1)c1ccccc1	-4	-2	-2	-3	-2	.	.
CCn1cc(Br)c(C(=O)Nc2ccc(OC)cc2)n1	1	0	-1	0	1	.	.
COc1ccc(OCc2cc(C(=O)N3CCCC(O)C3)no2)c2ccccc12 (centres undefined)	11*	3	1.2*	7.0*	3	1	9.2*
CC(=O)Nc1nc(-c2ccc(Cl)cc2)nc(C)c1C(C)=O	3	3	4.1*	6.6*	0	0	4
Cc1ccc(C)c(NC(=O)c2cc3ccccc3o2)c1	11*	3	1	7.8*	1	1	9.4*
Cc1ccccc1CN1CCCCC(NC(=O)c2ccccc2)C1=O (centres undefined)	2	.	-2	-1	-2	.	.
CCCC(=O)N1CCN(c2ccc(NC(=O)c3ccco3)cc2)CC1	3	0	-1	0	0	.	.
COc1ccc(CNC(=O)Cc2c(C(=O)O)[nH]c3ccccc23)c(OC)c1	1	1	1.9*	6.9*	0	0	2
CN(C)c1ccc(C2Nc3cccc4cccc(c34)N2)cc1	4	-1	1.6*	8.4*	1	0	8.3*
SMILES	hgDAF-12 ag	DAX1 inh-1	ssDAF-12 act	hcDAF-12 act	DAX1 inh-2	LXRb hcDAF ctr	hcDAF12 conf
O=C(CSc1ccc(Cl)cc1)Nc1ccc(N2CCN(c3ccccc3)CC2)c(F)c1	3	0	-1	-1	0	.	.
Cc1ccc(S(=O)(=O)N2CCN(C(=O)c3ccc4ccccc4n3)CC2)c(C)c1	11*	1	1	7.2*	3	0	8.4*
N#Cc1c(SCC(=O)Nc2nc3ccccc3s2)sc2c(O)cc(=O)[nH]c12	4	-1	1	7.9*	1	0	5
CN(C)C(CNC(=O)c1ccc2ccccc2n1)c1ccccc1 (centres undefined)	0	-1	-1	0	0	.	.
Cc1ccc(C)c(-c2nnc(NC(=O)CCS(=O)(=O)c3ccccc3)o2)c1	-3	1	0	-1	0	.	.
O=C1c2cccc3c(N4CCOCC4)c([N+](=O)[O-])cc(c23)C(=O)N1c1cccc2ccccc12	0	1	-1	6.8*	0	0	-1
CN(Cc1ccccc1F)C(=O)C1C2C=CC3(CN(Cc4ccccc4)C(=O)C13)O2 (centres undefined)	-1	.	-1	0	0	.	.
c1ccc(-c2nc3c4ccccc4ccn3c2CN2CCOCC2)cc1	10	4	1	8.3*	1	0	6.7*
CCCCOCCCNC(=O)C[C@H]1C[C@@]2(C(=O)OC)C(=C[C@H](COCc3ccccc3)O[C@@H]2C)N(Cc2ccco2)C1=O	5	.	-1	1	-2	.	.
Cc1ccc(CNc2nc3ccccc3n2C)o1	12*	2	1.1*	7.8*	1	1	8.3*
CCOC(=O)C1(C)CCCN1C(=O)c1ccccc1F (centres undefined)	2	.	-1	7.1*	0	0	0
Cc1cccc(/C=N/c2sc3c(c2C#N)CCN(Cc2ccccc2)C3)c1O	0	3	1	14*	0	0	6.7*
COc1cccc(NC(=O)c2cc3ccccc3cc2OC)c1	10	4	0	8.4*	1	1	9.3*
COc1ccc(C(=O)COC(=O)CNC(=O)c2cc(OC)cc(OC)c2)cc1	-3	-1	-1	-2	0	.	.
Cc1ccc(NC(=O)NCCCN2CCCC2=O)cc1	1	1	-1	0	1	.	.
Cc1ccc(C(=O)NCC(c2ccco2)N2CCCCC2)s1 (centres undefined)	2	0	-1	5	2	.	.
COc1ccc2o/c(=N\O)c(C(=O)Nc3ccccc3OC)cc2c1	5	-1	0	3	0	.	.
Cc1cccc(CCNC(=O)c2cc3ccccn3n2)c1	6	.	-1	-2	1	.	.
Cc1cc2ncc(-c3cccs3)nc2cc1C	18*	-1	2.1*	15*	3	3	18*
C#CCOCCOCCOCCNc1nc(N2CCN(C(=O)[C@H](CCCCN)n3cc([C@@H](N)CC(C)C)nn3)CC2)nc(N2CCN(C(=O)[C@H](Cc3cc4ccccc4[nH]3)n3cc([C@@H](N)Cc4ccc(O)cc4)nn3)CC2)n1	.	0	.	.	.	.	.
COc1ccc(-n2c(SCC(=O)NN=Cc3c(O)ccc4ccccc34)nnc2-c2ccc(C(C)(C)C)cc2)cc1	-1	.	-1	2	-1	.	.
CN(C)S(=O)(=O)c1ccc(C(=O)Oc2ccccc2)cc1	2	1	-1	12*	-1	0	1
O=C(CN1C(=O)C2(OCCCO2)c2ccccc21)NCc1ccc(F)cc1	-3	.	-1	-1	-1	.	.
CCOC(=O)c1sc2nc(-c3ccccc3)ccc2c1N	24*	2	0	9.0*	4.3*	2	11*
